Measurements taken from PubChem BioAssay (NCI).
Compounds without any hit were thinned out: in the full panel of roughly 83,000, 20% have a hit.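 In brief: 96-well plates, 48 h treatment, single concentration, percent growth endpoint.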 Unmarked numbers belong to inactive results. The source made the active and inactive calls. Rule for the calls: active = growth percent below 10; inactive = the rest.

These compounds were tested on NCI/ADR-RES ovarian (assay: NCI-60 one-dose screen, 48 h (100 = growth as untreated, 0 = no growth, -100 = all killed)). Details: 10 µM unless noted.

Structure (SMILES)	growth
CC(C)(C)c1nn(-c2ccccc2)c2c1CC1(CN2Cc2ccc3c(c2)OCO3)C(=O)c2ccccc2C1=O	101%
COc1ccc(-c2cc(-c3ccc(N(C)C)cc3)nc(NC(=O)c3ccncc3)n2)cc1	96.6%
Nc1nc(-c2ccc(F)cc2)cc(-c2cnn(-c3ccccc3)n2)n1	106%
CC(=O)CC(C)(C)c1ccc(Cl)cc1	96.2%
Nc1c(C(=O)Nc2ccccc2Cl)sc2nc3c(cc12)CCCCCC3	35%
O=C(Nc1ccc(Nc2cc(Nc3ccccc3)ncn2)cc1)Nc1cc(C(F)(F)F)ccc1F	81.1%
CCOC(=O)C(Cc1cc(I)c(O)c(I)c1)NC(=O)c1ccccc1 (stereo unspecified)	106%
CC[C@H](Nc1cc(C)nc(N)n1)c1nc2cccc(NCc3ccc(C(=O)NO)cc3)c2c(=O)n1-c1ccccc1	90.6%
C=C1CCC2C3(C)COC(c4cccc(Cl)c4)OC3CCC2(C)C1/C=C/C1=CCOC1=O (stereo unspecified)	44%
CCN(CC)CC(O)CNc1c2ccc([N+](=O)[O-])cc2nc2cc(OC)c(OC)cc12 (stereo unspecified)	51.7%
COc1cc(-c2c3sc(=O)[nH]c3nc3c2c(=O)[nH]n3C(C)C)cc2c1OCO2	102%
O=S(=O)(Nc1ccc(F)c(Cl)c1)c1ccc(-c2cnc(C3CC3)o2)cc1	-17% (active)
COc1ccc(/C=c2/c(=O)[nH]c3nc4sc(C)c(C)c4c(=O)n23)cc1	79.3%
Fc1ccc(Cc2ccc(F)cc2)cc1	101%
CC(C)c1c(C(=O)Nc2ccccc2)c(-c2ccccc2)c(-c2ccc(F)cc2)n1CC[C@@H]1CC=CC(=O)O1	-1.87% (active)
COc1ccc2nc3cc(Cl)ccc3c(N3CCN(c4ccnc(N5CCN(C)CC5)n4)CC3)c2c1	84.9%
COc1cc(NCCCCN=C(N)NC(N)=NC(C)C)c2ncccc2c1	109%
CS(=O)CCCCCN=C=S (stereo unspecified)	1.36% (active)
O=C(CO[N+](=O)[O-])Nc1ccc(C(=O)/C=C/c2ccc3c(c2)OCO3)cc1	84.5%

Structure (SMILES)	growth
O=C(CCN1CCOCC1)Nc1ccc(Cn2nnc3c2C(=O)c2nnn(Cc4ccc(NC(=O)CCN5CCOCC5)cc4)c2C3=O)cc1	109%
O=C1Nc2ccccc2/C1=C/C(=N/c1nnc(-c2ccc(Cl)cc2)s1)c1ccccc1	41%
Cc1ccc(SCN2CCN(c3cccc(Cl)c3)CC2)cc1	98.9%
COc1ccccc1N1CCN(CCn2c(=O)c3c(c4ccccc4n3C)n(C)c2=O)CC1	100%
CS(=O)(CCCCN=C=S)=NC(=O)c1c(F)c(F)c(F)c(F)c1F (stereo unspecified)	103%
O=C(Cn1cc(CN2C(=O)c3ccccc3S2(=O)=O)nn1)Nc1ccc([N+](=O)[O-])cc1Cl	89.3%
c1ccc(-c2nc(N3CCOCC3)c3c4c(sc3n2)CCCCC4)nc1	27.3%
O=[N+]([O-])c1c(F)cccc1Nc1cccc(F)c1	110%
CC1(C)CC(=O)C(c2c(-c3ccccc3)[nH]c3[nH]c(=S)[nH]c(=O)c23)=C(O)C1	108%
O=C([C@@H](COCc1ccccc1)N1C(=O)[C@@H](N2C(=O)OC[C@@H]2c2ccccc2)[C@H]1/C=C/c1ccccc1)N1CCC(CCN2CCCCC2)CC1	95.4%
COc1cc(/C=N\NC(=O)CN2CCN(c3cc4c(cc3F)c(=O)c(C(=O)N/N=C/c3ccc(O)c(OC)c3)cn4C3CC3)CC2)ccc1O	99.9%
CC/C=C\C[C@H](O)C/C=C1/C(=O)C=C[C@@H]1C/C=C\CCCC(N)=O	10.7%
ClC1=C2NC=NC2n2c(nnc2-c2ccc(Cl)cc2)N1 (stereo unspecified)	108%
COc1ccc(C(=O)c2sc3nc(-c4ccccc4OC)ccc3c2N)cc1OC	33.1%
CCN1CCN(Cc2ccc(NC(=O)Nc3nc4ccc(Oc5ccnc(C(=O)NC)c5)cc4s3)cc2C(F)(F)F)CC1	-12.7% (active)
COc1ccc2nc3cc(Cl)ccc3c(N3CCN(c4nccc(NCc5ccccc5)n4)CC3)c2c1	78.5%
C=C1CCC2C3(C)COC(c4ccc(SC)cc4)OC3CCC2(C)C1C/C=C1/C(=O)OCC1O (stereo unspecified)	49.8%
O=c1[nH]c(-c2ccccn2)nc2sc3c(c12)CCCCC3	15.1%
COc1ccc(C/C(C)=C(\c2ccc(Cl)cc2)c2ccc(OCCN3CCCCCC3)cc2)cc1	85.7%

The compounds below were run on T-47D breast in the same assay as above. Details: 10 µM unless noted.

Structure (SMILES)	growth
CC(C)(C)c1nn(-c2ccccc2)c2c1CC1(CN2Cc2ccc3c(c2)OCO3)C(=O)c2ccccc2C1=O	94.6%
COc1ccc(-c2cc(-c3ccc(N(C)C)cc3)nc(NC(=O)c3ccncc3)n2)cc1	88.9%
Nc1nc(-c2ccc(F)cc2)cc(-c2cnn(-c3ccccc3)n2)n1	87.1%
CC(=O)CC(C)(C)c1ccc(Cl)cc1	94.2%
Nc1c(C(=O)Nc2ccccc2Cl)sc2nc3c(cc12)CCCCCC3	41.4%
O=C(Nc1ccc(Nc2cc(Nc3ccccc3)ncn2)cc1)Nc1cc(C(F)(F)F)ccc1F	24.1%
CCOC(=O)C(Cc1cc(I)c(O)c(I)c1)NC(=O)c1ccccc1 (stereo unspecified)	86.6%
CC[C@H](Nc1cc(C)nc(N)n1)c1nc2cccc(NCc3ccc(C(=O)NO)cc3)c2c(=O)n1-c1ccccc1	18.7%
C=C1CCC2C3(C)COC(c4cccc(Cl)c4)OC3CCC2(C)C1/C=C/C1=CCOC1=O (stereo unspecified)	27.7%
CCN(CC)CC(O)CNc1c2ccc([N+](=O)[O-])cc2nc2cc(OC)c(OC)cc12 (stereo unspecified)	-27.9% (active)
COc1cc(-c2c3sc(=O)[nH]c3nc3c2c(=O)[nH]n3C(C)C)cc2c1OCO2	105%
O=S(=O)(Nc1ccc(F)c(Cl)c1)c1ccc(-c2cnc(C3CC3)o2)cc1	27.4%
COc1ccc(/C=c2/c(=O)[nH]c3nc4sc(C)c(C)c4c(=O)n23)cc1	92.7%
Fc1ccc(Cc2ccc(F)cc2)cc1	101%
CC(C)c1c(C(=O)Nc2ccccc2)c(-c2ccccc2)c(-c2ccc(F)cc2)n1CC[C@@H]1CC=CC(=O)O1	17.1%
COc1ccc2nc3cc(Cl)ccc3c(N3CCN(c4ccnc(N5CCN(C)CC5)n4)CC3)c2c1	-26.1% (active)
COc1cc(NCCCCN=C(N)NC(N)=NC(C)C)c2ncccc2c1	-8.55% (active)
CS(=O)CCCCCN=C=S (stereo unspecified)	-26.3% (active)
O=C(CO[N+](=O)[O-])Nc1ccc(C(=O)/C=C/c2ccc3c(c2)OCO3)cc1	83%

Structure (SMILES)	growth
O=C(CCN1CCOCC1)Nc1ccc(Cn2nnc3c2C(=O)c2nnn(Cc4ccc(NC(=O)CCN5CCOCC5)cc4)c2C3=O)cc1	-3.09% (active)
O=C1Nc2ccccc2/C1=C/C(=N/c1nnc(-c2ccc(Cl)cc2)s1)c1ccccc1	65.9%
Cc1ccc(SCN2CCN(c3cccc(Cl)c3)CC2)cc1	86.7%
COc1ccccc1N1CCN(CCn2c(=O)c3c(c4ccccc4n3C)n(C)c2=O)CC1	64.4%
CS(=O)(CCCCN=C=S)=NC(=O)c1c(F)c(F)c(F)c(F)c1F (stereo unspecified)	44.2%
O=C(Cn1cc(CN2C(=O)c3ccccc3S2(=O)=O)nn1)Nc1ccc([N+](=O)[O-])cc1Cl	76.9%
c1ccc(-c2nc(N3CCOCC3)c3c4c(sc3n2)CCCCC4)nc1	8.3% (active)
O=[N+]([O-])c1c(F)cccc1Nc1cccc(F)c1	108%
CC1(C)CC(=O)C(c2c(-c3ccccc3)[nH]c3[nH]c(=S)[nH]c(=O)c23)=C(O)C1	98.1%
O=C([C@@H](COCc1ccccc1)N1C(=O)[C@@H](N2C(=O)OC[C@@H]2c2ccccc2)[C@H]1/C=C/c1ccccc1)N1CCC(CCN2CCCCC2)CC1	77.2%
COc1cc(/C=N\NC(=O)CN2CCN(c3cc4c(cc3F)c(=O)c(C(=O)N/N=C/c3ccc(O)c(OC)c3)cn4C3CC3)CC2)ccc1O	-1.62% (active)
CC/C=C\C[C@H](O)C/C=C1/C(=O)C=C[C@@H]1C/C=C\CCCC(N)=O	1.28% (active)
ClC1=C2NC=NC2n2c(nnc2-c2ccc(Cl)cc2)N1 (stereo unspecified)	90.8%
COc1ccc(C(=O)c2sc3nc(-c4ccccc4OC)ccc3c2N)cc1OC	26.4%
CCN1CCN(Cc2ccc(NC(=O)Nc3nc4ccc(Oc5ccnc(C(=O)NC)c5)cc4s3)cc2C(F)(F)F)CC1	-27.9% (active)
COc1ccc2nc3cc(Cl)ccc3c(N3CCN(c4nccc(NCc5ccccc5)n4)CC3)c2c1	41.8%
C=C1CCC2C3(C)COC(c4ccc(SC)cc4)OC3CCC2(C)C1C/C=C1/C(=O)OCC1O (stereo unspecified)	23.6%
O=c1[nH]c(-c2ccccn2)nc2sc3c(c12)CCCCC3	33.8%
COc1ccc(C/C(C)=C(\c2ccc(Cl)cc2)c2ccc(OCCN3CCCCCC3)cc2)cc1	56.8%
